Compound activity as filed in PubChem.
CYP2C9 inh = blockers of cytochrome P450 2C9 activity – biochemical, luminescence, ADME assay, primary screen. inhibition, % at 5 µM. hit rate 20% among 96,000. AID 777, 2007. CYP2C9 Supersomes, luciferin-H conversion. P11712;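 active means blocking of liver enzyme CYP2C9 beyond about 50% at 5 µM, limit read from the data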
CYP2C9 act = human CYP2C9 activators, primary screen, biochemical, luminescence | Cytochrome P450 2C9 (Homo sapiens), P11712 | recombinant CYP2C9, luciferin-H conversion; stronger effect = higher value; factor 1 = untreated enzyme, 0 = blocked | activation factor at 5 µM | hit rate 1.4% among 96,000 | AID 1024, 2008;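 active means activation factor of 2 or more for CYP2C9 at a 5 µM dose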
CYP2C19 act = human CYP2C19 activators, primary screen, biochemical, luminescence. Cytochrome P450 2C19 (Homo sapiens), P33261. recombinant CYP2C19, luciferin-H EGE luminescence; stronger effect = higher value; 0 = fully inhibited enzyme, 1 = untreated enzyme. activation factor at 5 µM. 96,000 tested, under 10 active. AID 1025, 2008;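 active means activation factor of at least 2 at 5 µM in the primary screen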
EphB4 ephrin blk = EphB4-ephrin-B2 interaction antagonists, primary screen, biochemical, TNYL-RAW peptide probe, fluorescence polarization; Ephrin type-B receptor 4 (Homo sapiens), P54760; EphB4 LBD / TNYL-RAW-Alexa532 peptide; inhibition, % at 7 µM; hit rate 0.15% among 97,000;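 active means inhibition above the screen-wide mean inhibition plus 3 SD, cut at about 15% in these data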
Target sequence (P54760 whole entry, looked up, the tested form may be a part): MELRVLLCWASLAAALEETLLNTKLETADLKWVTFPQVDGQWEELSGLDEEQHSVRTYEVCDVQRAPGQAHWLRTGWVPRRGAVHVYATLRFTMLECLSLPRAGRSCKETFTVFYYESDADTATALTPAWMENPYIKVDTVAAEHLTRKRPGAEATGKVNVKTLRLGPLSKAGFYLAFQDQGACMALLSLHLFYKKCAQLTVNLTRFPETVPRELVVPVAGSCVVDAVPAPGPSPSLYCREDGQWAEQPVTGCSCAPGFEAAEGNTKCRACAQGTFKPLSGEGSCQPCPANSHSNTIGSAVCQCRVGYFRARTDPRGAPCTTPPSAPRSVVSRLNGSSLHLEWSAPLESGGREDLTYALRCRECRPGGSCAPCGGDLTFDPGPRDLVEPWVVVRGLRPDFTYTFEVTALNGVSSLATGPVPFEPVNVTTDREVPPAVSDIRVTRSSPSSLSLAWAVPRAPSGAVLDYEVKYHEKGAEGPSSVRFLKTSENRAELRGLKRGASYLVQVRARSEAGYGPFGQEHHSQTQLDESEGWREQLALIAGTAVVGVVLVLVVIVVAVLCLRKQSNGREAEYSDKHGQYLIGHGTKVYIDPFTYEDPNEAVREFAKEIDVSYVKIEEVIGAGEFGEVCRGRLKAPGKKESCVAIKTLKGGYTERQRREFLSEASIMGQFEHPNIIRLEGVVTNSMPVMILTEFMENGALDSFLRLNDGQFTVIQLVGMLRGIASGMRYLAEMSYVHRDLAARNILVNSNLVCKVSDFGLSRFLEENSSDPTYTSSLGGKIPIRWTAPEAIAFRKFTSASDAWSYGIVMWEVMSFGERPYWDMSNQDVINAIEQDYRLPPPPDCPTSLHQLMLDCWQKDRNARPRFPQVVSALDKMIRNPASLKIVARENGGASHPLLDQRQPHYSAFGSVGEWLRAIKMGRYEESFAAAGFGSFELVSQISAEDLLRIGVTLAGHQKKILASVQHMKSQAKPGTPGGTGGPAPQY
CYP2C19 inhib = blockers of cytochrome P450 2C19 activity – biochemical, luminescence, ADME assay, primary screen; AID 778, 2007; inhibition, % at 5 µM; P33261; hit rate 21% among 96,000; CYP2C19 Supersomes, luciferin-H EGE luminescence, 30 min;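 active means CYP2C19 inhibition above a set limit at 5 µM in the primary screen, cut at about 50% in these data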
Hits are given with their value; 0 = inactive; - = no result given. Hits are enriched below; roughly 27% of the tested compounds scored in any of these assays.

SMILES	CYP2C9 inh	CYP2C9 act	CYP2C19 act	EphB4 ephrin blk	CYP2C19 inhib
CCC(Oc1ccccc1)C(=O)Nc1ccc(-c2nnc(-c3ccco3)o2)cc1 (stereo unspecified)	97	0	0	0	90
CCC(CC)C(=O)N1c2ccc(F)cc2CCC1C (stereo unspecified)	74	0	0	0	0
CCOCCCN(C(=O)CNC(=O)c1ccco1)C(C(=O)NC1CCCC1)c1ccccc1C (stereo unspecified)	0	0	0	-	0
Cc1ccccc1NC(=O)C(C)O/N=C/c1cccc([N+](=O)[O-])c1 (stereo unspecified)	93.3	0	0	0	95.3
C=CCNc1oc(/C=C/c2ccccc2)nc1C#N	73.6	0	0	0	68.1
COCCNC(=O)CS(=O)Cc1nc(-c2ccccc2C)oc1C (stereo unspecified)	0	0	0	0	0
CC(Sc1nc(-c2ccccc2)cc(C(F)(F)F)n1)C(=O)Nc1sc2c(c1C#N)CCC2 (stereo unspecified)	64.4	0	0	0	0
COc1ccc(-n2nc3c(c2NC(=O)c2cc(Br)ccc2Cl)CS(=O)C3)cc1 (stereo unspecified)	0	0	0	0	0
COc1ccc(CNCc2cc3c(C(C)(C)C)nn(-c4ccccc4)c3[nH]c2=O)cc1	58.9	0	0	0	0
Cc1oc(-c2ccccc2F)nc1CS(=O)(=O)CC(=O)N1CCc2ccccc21	0	0	0	-	0
O=C(c1oc2ccccc2c1CSCc1ccccc1)N1CCN(c2ncccn2)CC1	80	0	0	0	62
COCCCNC(=O)CN1C(=O)CSc2ncccc21	0	0	0	-	0
FC(F)(F)c1cccc(-c2ccc(-c3csnn3)o2)c1	0	0	0	0	56
CN(C)c1ccc(-c2nnn(Cc3ccccc3Br)n2)cc1	0	0	0	0	96.5
CC(Oc1ccc(Cl)cc1Cl)C(=O)NC1CCSC1=O (stereo unspecified)	0	0	0	0	92.8
COc1ccc(-c2csc3nc(C)n(-n4cccc4)c(=O)c23)cc1	0	0	0	0	0
CC(=O)N1CCN(C(=O)CCc2nc3ccccc3c(=O)[nH]2)CC1	0	0	0	0	0
COc1ccc(OC)c(NC(=O)CN(c2ccc(C)cc2)S(=O)(=O)c2c(C)noc2C)c1	0	0	0	0	0
Cc1[nH]nc2c1C(c1ccc(Cl)cc1)C(C#N)=C(N)O2 (stereo unspecified)	0	0	0	0	53
CCOC(=O)C1=C(CC)Nc2ccccc2N=C1NC(=O)Nc1ccccc1OC	0	0	0	0	0
CCc1ccccc1S(=O)(=O)Cc1ccc(C(=O)NCc2ccc3c(c2)OCO3)o1	95	0	0	0	54
CNc1nc(-c2ccccc2)nc(-c2ccccc2)c1C#N	0	0	0	0	0
COc1ccc(/C(C)=N/NC(=O)c2nc(C)cc(C)n2)cc1	0	2.3	0	0	0
CC(C)[C@@H](C(=O)NCC1CCC(C(=O)O)CC1)n1nnc2ccccc2c1=O (stereo partly specified)	0	0	0	0	0
COc1ccc(N(CC(=O)Nc2ccccc2C(=O)NCCc2ccccc2)S(C)(=O)=O)cc1OC	99.0	0	0	0	82.1
SMILES	CYP2C9 inh	CYP2C9 act	CYP2C19 act	EphB4 ephrin blk	CYP2C19 inhib
O=C(NOC(=O)c1ccccc1Cl)c1cccs1	51	0	0	0	0
CC1(C)CC(=O)C2=C(C1)OC(=O)C2(NC(=O)c1cccs1)C(F)(F)F (stereo unspecified)	55.8	0	0	0	0
COc1cc(C2N3CC4(C)CN2CC(C)(C3)C4)ccc1O (stereo unspecified)	0	0	0	0	0
COc1ccc(C2C(C(C)=O)=C(C)N=c3s/c(=C\c4cc(C)n(C)c4C)c(=O)n32)c(OC)c1 (stereo unspecified)	0	0	0	0	0
COC(=O)C1=C(C)NC(=O)/C1=C\c1cc(C)n(-c2cccc(C)c2)c1C	84	0	0	0	79
Cc1ccc(C(=O)/C=C/c2ccc(Br)cc2)o1	0	0	0	0	0
COc1cc(NS(=O)(=O)c2ccc(F)cc2)c(OC)cc1NC(=O)C1CC1	0	0	0	-	98
Nc1c(Cl)cc(Cl)cc1C(=O)OCC(=O)NC1CC1	0	2.1	0	0	0
Cc1cc(C)cc(NC(=O)c2ccc(CNc3c(N4CCOCC4)c(=O)c3=O)cc2)c1	0	0	0	0	0
CCCOc1ccc(N2C(=O)C3ON(c4ccccc4)C(CCC)C3C2=O)cc1 (stereo unspecified)	52	0	0	0	0
OCC#CCSc1nnc(-c2ccc(Br)cc2)o1	0	0	0	0	60
O=C(CN(C(=O)CNS(=O)(=O)c1ccccc1)C1CCCC1)NCC1CCCO1 (stereo unspecified)	0	0	0	0	0
CCN(CC)S(=O)(=O)c1ccc(Nc2nc3ccccc3n3nnnc23)cc1	63	0	0	-	0
C=CCOc1c(CNc2ccc(S(N)(=O)=O)cc2)cccc1OC	-	-	-	0	-
COc1ccccc1NC(=O)CNC(=O)c1ccc(F)cc1	0	0	0	0	0
O=C(NCC1(c2ccccc2)CCOCC1)c1ccc(Br)o1	0	0	0	0	72
Cc1nn(C)c(C)c1CN(C)C(=O)c1cnn2c1NC(c1ccccc1)CC2C(F)(F)F (stereo unspecified)	65.2	0	0	0	0
O=c1[nH]c(Cc2ccccc2)nc2scc(-c3ccccc3)c12	0	0	0	0	0
COc1cccc(C2NC(=O)NC(C)=C2C(=O)Nc2ccc(C)cc2)c1 (stereo unspecified)	0	0	0	0	0
COC(=O)C1=C(O)/C(=C\c2ccc(CNC(=O)C(=O)Nc3ccc(C)cc3)o2)N=C1C	88	0	0	0	59
COc1cccc(N2C(=O)CC(c3c[nH]c4ccccc34)C2=O)c1 (stereo unspecified)	0	0	0	0	89.1
CC(=O)OC(/C(O)=C(\C#N)c1nc2ccccc2[nH]1)c1ccccc1 (stereo unspecified)	65.9	0	0	0	0
Cc1ccc2[nH]cc(C(=O)CN3CCN(c4ccccn4)CC3)c2c1	83.7	0	0	0	87.0
O=C1c2ccc(-c3nc4ccccc4o3)cc2C(=O)N1Cc1ccccc1	-	-	-	0	-
O=C(c1ccco1)N1CCN(C(=O)c2cnn3cccnc23)CC1	0	0	0	0	0
SMILES	CYP2C9 inh	CYP2C9 act	CYP2C19 act	EphB4 ephrin blk	CYP2C19 inhib
O=c1c(C(c2ccc(O)cc2)c2c(O)nc3n(c2=O)CCS3)c(O)nc2n1CCS2	0	0	0	0	0
CC(C)NC(=O)CCCc1ccccc1	0	0	0	0	0
Cc1cccc(N(CC(=O)N2CCCC2)S(=O)(=O)c2ccccc2)c1	73	0	0	0	58
CCCS(=O)(=O)c1nc(S(=O)(=O)c2ccc(C)cc2)c(NCCN2CCOCC2)s1	0	0	0	0	0
Cc1cc(C)nc(Sc2ccc3nnc(C(F)(F)C(F)(F)C(F)(F)F)n3n2)n1	63	0	0	0	58
Cc1ccc(Nc2nc(N)nc(CN3CCN(c4ccccc4)CC3)n2)cc1Cl	60	0	0	0	0
Cn1c(SCC(=O)NCc2ccco2)nnc1-c1cccs1	0	0	0	0	0
CCN(CC)C(=O)CSc1ncnc2c(-c3cccs3)nsc12	0	0	0	0	0
CCC1CCCCN1C(=O)CSc1nnc(CNC(=O)COc2ccc(Cl)cc2)o1 (stereo unspecified)	61.7	0	0	0	0
Cc1ccc(NC(=O)c2sccc2-n2cccc2)c(C)c1	0	0	0	0	0
COc1ccc2[nH]c(=O)c(CN(CCO)S(=O)(=O)c3c(C)ccc4nsnc34)cc2c1	0	0	0	0	0
COc1ccc(OC)c(S(=O)(=O)N2Cc3ccccc3CC2C(=O)O)c1 (stereo unspecified)	0	0	0	0	0
